# According to PubChem BioAssay AID504832 (National Center for Advancing Translational Sciences (NCATS), 2011):
# The campaign covered roughly 310,000 compounds. About 18,000 (5.8%) were called active. Another 22% or so got no clear call; they are omitted. Calls follow the shape of the dose curve; as a rule, active = well fitted inhibition curve with a large enough effect; inconclusive = small, poorly fitted or top-dose-only effect, or another doubt; inactive = no such curve, though single readings can be large or run the other way. Shown is part of a subset that was picked to be rich in actives. Where a call stands in place of a potency, no number is given.
# Assay: Primary qHTS for delayed death inhibitors of the malarial parasite plastid, 48 hour incubation
# Conditions: P. falciparum luciferase growth in erythrocytes; series mostly up to 28.7 µM
# Method in brief: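 Erythrocytes infected with P. falciparum carrying an integrated firefly luciferase reporter (2% hematocrit, 0.1% parasitemia final) were exposed to compounds in RPMI 1640 with 0.5% Albumax at 37 C, 5% CO2. Growth inhibition was scored as reduced luminescence.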
# Potency is read from the fitted curve at half-maximal effect.
SMILES,Potency,"activity change, negative = inhibition"
CCC(C)(C)c1ccc(OCC(=O)N(C)C)c(C(C)(C)CC)c1,11.7 µM (active),
COc1ccc([C@@H]2[C@@H]3C(=O)N(C(C)(C)C)C(=O)[C@@H]3[C@]3(Cc4ccccc4)C(=O)N(c4cccc(Br)c4)C(=O)N23)cc1,2.62 µM (active),
CC1CCCCC1NC(=O)NC(=O)COC(=O)C1=NN(c2ccccc2)C(=O)CC1 (stereo unspecified),inactive,
Cc1ccc(NC(=O)Cc2nc(COC(=O)C(C)NS(=O)(=O)c3ccc(C)cc3)cs2)cc1 (stereo unspecified),inactive,
COc1ccc(OC)c(-c2csc(-c3cccs3)n2)c1,inactive,
CC(=O)Nc1ccc(NC(=O)CCN2C(=O)C3CC=CCC3C2=O)cc1 (stereo unspecified),inactive,
COc1cccc(C(O)c2nc3ccccc3n2C)c1 (stereo unspecified),inactive,
Cc1ccc(CNS(=O)(=O)c2ccc3c(c2)N(C)CCO3)cc1,inactive,
COc1ccc(Nc2nc(Cl)nc(NCc3ccco3)n2)cc1,inactive,
O=C(COC(=O)c1cccs1)NCc1cccs1,inactive,
CC1C(=O)Nc2ccc(S(=O)(=O)N3CCN(c4ccccc4F)CC3)cc2NC1=O (stereo unspecified),inactive,
CSC(=S)N/N=C/c1c[nH]c2ccccc12,inactive,
Fc1ccccc1C(c1nnnn1Cc1ccc2c(c1)OCO2)N1CCN(Cc2ccccc2)CC1 (stereo unspecified),6.57 µM (active),
Cc1ccc(NS(=O)(=O)c2ccc(C(=O)NCCCN3CCOCC3)cc2)cc1,inactive,
CCc1cc2c(=O)c(-c3ccc(F)cc3)c(C(F)(F)F)oc2cc1OCC(=O)O,inactive,
COc1ccc(CN2CC(C(=O)NCCc3ccc(Cl)cc3)CC2=O)cc1 (stereo unspecified),inactive,
COc1cccc(-c2cc(C(=O)N3CCN(c4ccccc4OC)CC3)no2)c1,inactive,
CN1c2ccccc2-c2nc3ccccc3n2C1c1ccco1 (stereo unspecified),11.7 µM (active),
O=C(COC(=O)Cn1[nH]c(=O)c2ccccc2c1=O)Nc1c(Cl)cccc1C(F)(F)F,inactive,
Cc1cc(C(=O)NC2CC(C)(C)Cc3c2cnn3-c2ccccc2)n[nH]1 (stereo unspecified),inactive,
Cc1cc(NC(=O)COc2ccccc2C#N)no1,inactive,

SMILES,Potency,"activity change, negative = inhibition"
CC(=O)Nc1ccc(S(=O)(=O)N2CCC(C(=O)N[C@@H](Cc3ccccc3)C(=O)O)CC2)cc1,inactive,
O=C(COC(=O)c1cccc(Cl)c1)NC1CCCCCCC1,inactive,
CCOCCCn1c(SCC(=O)Nc2cc(OC)ccc2OC)nc2ccccc2c1=O,5.86 µM (active),
COc1cc2ccccc2cc1C(=O)Nc1ccccc1C,inactive,
Cc1cccc(C)c1NC(=O)C1(N(C(=O)c2ccccn2)c2ccc(O)cc2)CCCCC1,inactive,
Cc1cccc(N(C(=O)Cc2cccs2)C(C(=O)NCc2ccco2)c2ccncc2)c1 (stereo unspecified),inactive,
CC(=O)O[C@H]1CC[C@@]2(C)[C@@H](CC[C@@H]3[C@@H]2CC[C@]2(C)[C@@H](C(C)(C)O)C[C@@H]32)C1,inactive,
COc1ccccc1C(c1nnnn1CC1CCCO1)N1CCN(c2ccccc2)CC1 (stereo unspecified),11.7 µM (active),
COc1ccc(NC(=O)CCCNC(=O)Cn2cnc3sc4c(c3c2=O)CCCC4)cc1OC,inactive,
CN(Cc1ccccc1)C(=O)CSc1nc2ccccc2[nH]1,inactive,
COc1ccc(C2CC(c3ccccc3)=NN2C(=O)c2ccc(Cl)c([N+](=O)[O-])c2)cc1 (stereo unspecified),inactive,
O=C1C(Cc2ccc(O)cc2)NC(=S)N1Cc1ccccc1 (stereo unspecified),2.94 µM (active),
Cc1cc(NC(=O)COC(=O)c2ccc(F)c(S(=O)(=O)N3CCOCC3)c2)no1,inactive,
CC12CCC(C(=O)N3CCN(c4ncccn4)CC3)(c3nc4ccccc4nc31)C2(C)C (stereo unspecified),11.7 µM (active),
C=CCN1CN(S(=O)(=O)c2ccc(OC)cc2)c2nc3ccccc3nc21,inactive,
COc1ccc(-c2nn(-c3ccccc3)cc2/C=N/Nc2ccccn2)cc1OC,4.65 µM (active),
CCCCN1C(=O)C(C)=C(C)C1OCCc1ccc(OC)c(OC)c1 (stereo unspecified),inactive,
Cc1ccc([N+](=O)[O-])cc1S(=O)(=O)N1CCCN(C)CC1,inactive,
COc1ccc(CCC(C)N2CCc3ccccc3C2)cc1 (stereo unspecified),inactive,
COc1ccc(C(CNC(=O)c2cc3c(s2)CCCC3)N2CCOCC2)cc1 (stereo unspecified),inactive,
O=C1CC(NNc2ccccc2)C(=O)N1c1cccc(Cl)c1 (stereo unspecified),inactive,

SMILES,Potency,"activity change, negative = inhibition"
CCN1CCN(C(=O)N(Cc2ccc(Cl)cc2)S(=O)(=O)c2ccc(C)cc2)CC1,inactive,
CCc1ccccc1N(CC(=O)NCC1CCCO1)C(=O)CCC(=O)Nc1nccs1 (stereo unspecified),inactive,
COc1ccc(/C=C2\SC(=S)N(CCC(=O)Nc3cccc(C(=O)O)c3)C2=O)cc1OC,inactive,
CC(OC(=O)CCC(=O)c1ccccc1)C(=O)Nc1ccc(F)cc1 (stereo unspecified),inactive,
COc1ccccc1CSc1nc2ccccc2[nH]1,inactive,
Cc1cc(NC(=O)CSc2nc3cc(Cl)ccc3c(=O)n2Cc2ccco2)no1,inactive,
CCc1cccc(C)c1NC(=O)COC(=O)CC1CCCC1,inactive,
O=C(N/C(=C\c1ccc(O)cc1)C(=O)N1CCCCC1)c1ccccc1,inactive,
Cc1c(Cl)cccc1NC(=S)N(Cc1ccccc1)Cc1cccnc1,10.4 µM (active),
CCOC(=O)c1c(NC(=O)CSc2nccc(=O)[nH]2)sc(C)c1C,inactive,
CCOC(=O)C1CCN(C(=O)CC2C(=O)N(Cc3ccccc3)C(C)c3nc4ccccc4n32)CC1 (stereo unspecified),7.38 µM (active),
CC(=O)c1nc2ccccc2n1Cc1ccccc1,,18.9% [at 0.00184 µM] (inactive)
O=c1c(-c2ccc3c(c2)OCCO3)c(C(F)(F)F)oc2cc(O)cc(O)c12,inactive,
O=C(CCN1C(=O)C2C3CCC(C3)C2C1=O)Nc1ccc(Cl)cc1Cl (stereo unspecified),inactive,
O=C(O)c1cc(S(=O)(=O)N(Cc2ccccc2)c2ccccc2)ccc1Cl,inactive,
CC(C)OC(=O)c1ccc(COc2ccc3ccc(=O)oc3c2)o1,inactive,
CC1CCC(NS(=O)(=O)c2ccc3c(c2)CC(=O)N3)CC1 (stereo unspecified),inactive,
COc1cccc(NC(=O)[C@H](Cc2c[nH]c3ccccc23)NC(=O)[C@@H]2Cc3ccccc3CN2)c1,9.28 µM (active),
CC1c2nc3ccccc3n2C(CC(=O)NCCCN2CCOCC2)C(=O)N1Cc1ccccc1 (stereo unspecified),inactive,
